About 8,800 targets were measured; listed, in parts, are those with a hit and a random draw of the rest. About 0.5% of all pairs of compound and target were hits.
compound: c1cn2cc(-c3ccc4cn[nH]c4c3)nc(Nc3ccc(N4CCOCC4)cc3)c2n1 [entospletinib]; assay: log2 fold change, soluble protein after heating vs DMSO (PISA); higher = thermal stabilisation; K562 lysate, 10 uM; active = over 0.2 and 3.5 SD of the protein, either way, in both replicates (recomputed)
Procedure, shortened: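 Soluble protein was defined as the supernatant remaining after 21,000xg for 90 min, following pooling of heated aliquots and adjustment to 0.5% NP-40 at 4°C. Before that, crude K562 extract at 1 mg/mL protein in PBS pH 7.4 with 1 mM MgCl2 was treated with 10 μM compound for 30 min and heated for 3 min across 48°C-58°C. Quantification used TMTpro 16plex LC-MS/MS with channel sums equalised, and values are log-two fold changes in thermal stability relative to solvent controls from duplicates.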

UniProt Q86VV8, sequence (Q86VV8 whole entry, looked up): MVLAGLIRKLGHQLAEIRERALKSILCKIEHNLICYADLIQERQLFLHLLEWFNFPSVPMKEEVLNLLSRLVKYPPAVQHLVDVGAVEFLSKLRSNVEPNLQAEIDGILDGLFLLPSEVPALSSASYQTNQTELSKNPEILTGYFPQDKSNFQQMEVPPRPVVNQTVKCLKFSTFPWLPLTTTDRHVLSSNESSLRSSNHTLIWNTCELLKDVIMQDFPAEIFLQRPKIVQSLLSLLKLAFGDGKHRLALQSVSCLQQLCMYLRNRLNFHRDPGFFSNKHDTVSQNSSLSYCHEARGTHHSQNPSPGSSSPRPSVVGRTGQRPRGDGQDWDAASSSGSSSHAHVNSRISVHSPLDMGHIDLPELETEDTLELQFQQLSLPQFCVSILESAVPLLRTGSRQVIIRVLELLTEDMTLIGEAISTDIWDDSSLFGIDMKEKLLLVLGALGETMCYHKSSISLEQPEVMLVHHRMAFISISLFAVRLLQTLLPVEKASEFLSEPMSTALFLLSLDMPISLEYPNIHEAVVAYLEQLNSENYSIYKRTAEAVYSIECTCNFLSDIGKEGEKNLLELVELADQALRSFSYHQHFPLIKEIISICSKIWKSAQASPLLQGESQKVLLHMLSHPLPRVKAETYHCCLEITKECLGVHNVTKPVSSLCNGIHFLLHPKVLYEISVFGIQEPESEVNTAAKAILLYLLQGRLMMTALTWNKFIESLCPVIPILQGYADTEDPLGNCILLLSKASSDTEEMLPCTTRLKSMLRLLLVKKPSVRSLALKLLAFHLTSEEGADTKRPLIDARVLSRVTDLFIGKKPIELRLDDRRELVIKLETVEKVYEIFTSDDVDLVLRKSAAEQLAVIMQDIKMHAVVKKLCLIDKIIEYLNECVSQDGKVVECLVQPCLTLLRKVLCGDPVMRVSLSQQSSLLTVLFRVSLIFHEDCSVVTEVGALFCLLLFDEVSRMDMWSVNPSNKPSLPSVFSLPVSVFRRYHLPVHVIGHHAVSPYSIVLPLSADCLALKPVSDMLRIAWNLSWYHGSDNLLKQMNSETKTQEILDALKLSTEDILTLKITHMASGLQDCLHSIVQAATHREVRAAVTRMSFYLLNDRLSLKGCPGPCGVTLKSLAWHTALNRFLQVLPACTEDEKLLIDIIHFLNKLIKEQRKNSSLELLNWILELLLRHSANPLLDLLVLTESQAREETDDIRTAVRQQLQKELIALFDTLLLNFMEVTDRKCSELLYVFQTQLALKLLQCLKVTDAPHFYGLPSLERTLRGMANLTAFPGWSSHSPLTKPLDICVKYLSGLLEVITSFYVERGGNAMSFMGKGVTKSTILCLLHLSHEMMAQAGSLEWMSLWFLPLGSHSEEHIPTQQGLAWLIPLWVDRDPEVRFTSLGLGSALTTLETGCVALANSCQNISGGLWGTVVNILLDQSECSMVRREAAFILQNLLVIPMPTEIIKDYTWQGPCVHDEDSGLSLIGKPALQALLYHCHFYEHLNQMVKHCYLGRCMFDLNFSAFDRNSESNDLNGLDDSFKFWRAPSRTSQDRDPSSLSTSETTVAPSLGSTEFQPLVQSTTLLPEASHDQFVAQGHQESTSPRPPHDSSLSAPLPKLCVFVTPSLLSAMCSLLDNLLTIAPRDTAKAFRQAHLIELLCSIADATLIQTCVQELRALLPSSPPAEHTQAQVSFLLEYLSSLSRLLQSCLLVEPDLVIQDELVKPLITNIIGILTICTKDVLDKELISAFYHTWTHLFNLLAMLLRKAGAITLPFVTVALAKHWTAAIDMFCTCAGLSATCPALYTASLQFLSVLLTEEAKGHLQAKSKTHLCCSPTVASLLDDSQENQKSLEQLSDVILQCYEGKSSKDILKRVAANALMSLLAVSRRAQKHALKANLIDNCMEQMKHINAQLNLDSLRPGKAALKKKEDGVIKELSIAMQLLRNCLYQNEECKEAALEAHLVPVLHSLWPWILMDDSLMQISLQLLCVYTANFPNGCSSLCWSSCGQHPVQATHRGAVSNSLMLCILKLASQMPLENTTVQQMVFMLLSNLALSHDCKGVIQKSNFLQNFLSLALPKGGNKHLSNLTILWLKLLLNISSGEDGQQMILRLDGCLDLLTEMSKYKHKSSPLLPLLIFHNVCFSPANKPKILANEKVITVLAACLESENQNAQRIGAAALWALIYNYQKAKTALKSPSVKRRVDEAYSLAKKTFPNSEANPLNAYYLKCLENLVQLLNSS
UniProt Q9BXT8, sequence (Q9BXT8 whole entry, looked up): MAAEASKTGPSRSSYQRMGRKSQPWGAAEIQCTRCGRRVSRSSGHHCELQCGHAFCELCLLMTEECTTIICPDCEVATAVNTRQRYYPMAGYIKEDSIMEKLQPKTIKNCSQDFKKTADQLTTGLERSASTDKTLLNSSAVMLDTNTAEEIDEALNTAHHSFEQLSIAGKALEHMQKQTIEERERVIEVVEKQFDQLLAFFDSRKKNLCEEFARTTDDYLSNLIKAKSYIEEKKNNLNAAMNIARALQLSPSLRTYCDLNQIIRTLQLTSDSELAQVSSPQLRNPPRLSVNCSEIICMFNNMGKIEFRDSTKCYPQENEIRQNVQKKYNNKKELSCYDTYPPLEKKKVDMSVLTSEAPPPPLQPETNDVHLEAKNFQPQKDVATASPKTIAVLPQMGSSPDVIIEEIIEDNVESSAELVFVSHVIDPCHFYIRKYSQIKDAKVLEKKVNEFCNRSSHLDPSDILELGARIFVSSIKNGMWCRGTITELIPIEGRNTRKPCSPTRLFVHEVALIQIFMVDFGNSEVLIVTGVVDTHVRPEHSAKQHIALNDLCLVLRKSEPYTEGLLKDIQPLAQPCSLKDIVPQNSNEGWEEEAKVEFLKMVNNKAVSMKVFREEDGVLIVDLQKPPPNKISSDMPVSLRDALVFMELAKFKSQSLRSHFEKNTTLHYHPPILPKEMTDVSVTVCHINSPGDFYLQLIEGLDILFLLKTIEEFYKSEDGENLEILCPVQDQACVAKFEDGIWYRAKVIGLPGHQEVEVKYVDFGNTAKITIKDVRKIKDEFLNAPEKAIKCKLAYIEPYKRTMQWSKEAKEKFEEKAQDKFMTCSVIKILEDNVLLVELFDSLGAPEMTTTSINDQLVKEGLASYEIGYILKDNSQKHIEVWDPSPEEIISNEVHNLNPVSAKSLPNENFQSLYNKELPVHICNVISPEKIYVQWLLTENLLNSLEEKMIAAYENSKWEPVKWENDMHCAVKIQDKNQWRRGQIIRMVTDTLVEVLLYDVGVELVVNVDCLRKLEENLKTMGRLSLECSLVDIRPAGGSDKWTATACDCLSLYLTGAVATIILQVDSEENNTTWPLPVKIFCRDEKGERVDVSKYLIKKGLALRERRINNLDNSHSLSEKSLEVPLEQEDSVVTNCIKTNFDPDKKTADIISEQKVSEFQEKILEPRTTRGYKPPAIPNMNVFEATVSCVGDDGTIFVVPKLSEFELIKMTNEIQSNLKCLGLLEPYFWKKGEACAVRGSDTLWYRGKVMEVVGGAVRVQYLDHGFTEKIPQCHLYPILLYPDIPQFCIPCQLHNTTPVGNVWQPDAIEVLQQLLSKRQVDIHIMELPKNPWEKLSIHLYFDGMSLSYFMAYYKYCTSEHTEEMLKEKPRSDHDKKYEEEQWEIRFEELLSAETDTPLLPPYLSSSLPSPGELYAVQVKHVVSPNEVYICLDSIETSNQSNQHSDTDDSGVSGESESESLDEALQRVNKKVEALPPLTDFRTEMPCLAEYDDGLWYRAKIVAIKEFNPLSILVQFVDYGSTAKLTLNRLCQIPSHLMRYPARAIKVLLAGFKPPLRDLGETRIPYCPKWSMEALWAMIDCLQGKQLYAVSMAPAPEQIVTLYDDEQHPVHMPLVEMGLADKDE
UniProt Q9UQR0, sequence (Q9UQR0 whole entry, looked up): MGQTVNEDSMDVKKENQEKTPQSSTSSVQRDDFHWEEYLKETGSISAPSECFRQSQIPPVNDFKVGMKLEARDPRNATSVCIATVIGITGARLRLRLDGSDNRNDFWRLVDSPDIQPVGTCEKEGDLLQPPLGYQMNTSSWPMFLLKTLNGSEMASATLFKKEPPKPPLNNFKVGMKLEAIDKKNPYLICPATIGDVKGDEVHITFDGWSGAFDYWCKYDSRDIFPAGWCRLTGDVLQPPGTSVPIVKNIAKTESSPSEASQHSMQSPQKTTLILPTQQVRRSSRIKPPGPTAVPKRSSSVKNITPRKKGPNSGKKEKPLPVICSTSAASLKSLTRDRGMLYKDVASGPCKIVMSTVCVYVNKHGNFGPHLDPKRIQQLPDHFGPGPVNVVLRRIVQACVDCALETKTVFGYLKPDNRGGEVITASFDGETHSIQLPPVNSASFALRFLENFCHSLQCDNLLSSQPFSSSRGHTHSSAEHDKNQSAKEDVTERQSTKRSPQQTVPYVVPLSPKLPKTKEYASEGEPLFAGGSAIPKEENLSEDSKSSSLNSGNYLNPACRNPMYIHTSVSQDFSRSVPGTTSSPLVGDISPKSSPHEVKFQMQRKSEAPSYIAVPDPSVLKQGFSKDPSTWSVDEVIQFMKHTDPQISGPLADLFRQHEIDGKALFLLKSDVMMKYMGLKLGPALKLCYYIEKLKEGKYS
UniProt Q9UL25, sequence (Q9UL25 whole entry, looked up): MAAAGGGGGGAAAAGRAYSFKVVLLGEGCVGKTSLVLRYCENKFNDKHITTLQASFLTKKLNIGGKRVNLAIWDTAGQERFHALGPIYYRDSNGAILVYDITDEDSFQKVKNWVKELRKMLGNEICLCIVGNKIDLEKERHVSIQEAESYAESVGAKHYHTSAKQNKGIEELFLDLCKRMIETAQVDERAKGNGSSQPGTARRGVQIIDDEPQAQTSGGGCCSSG
UniProt P40937, sequence (P40937 whole entry, looked up): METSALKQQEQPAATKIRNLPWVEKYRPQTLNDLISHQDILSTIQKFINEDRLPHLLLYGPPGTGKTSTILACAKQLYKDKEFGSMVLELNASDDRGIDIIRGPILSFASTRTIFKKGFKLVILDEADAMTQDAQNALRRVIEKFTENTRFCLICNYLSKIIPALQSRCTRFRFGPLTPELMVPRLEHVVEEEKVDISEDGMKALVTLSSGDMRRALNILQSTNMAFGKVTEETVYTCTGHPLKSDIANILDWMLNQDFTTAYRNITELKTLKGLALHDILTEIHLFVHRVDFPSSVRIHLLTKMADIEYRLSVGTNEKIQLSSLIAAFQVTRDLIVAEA

Target	log2 fold change
RHOU (UniProt Q7L0Q8)	0.024 (inactive)
RUFY2 isoform 1 (UniProt Q8WXA3)	-0.014 (inactive)
RBM8A (UniProt Q9Y5S9)	-0.019 (inactive)
RYR1 (UniProt P21817)	0.101 (inactive)
RAB21 (UniProt Q9UL25)	0.02 (inactive)
SERAC1 (UniProt Q96JX3)	-0.001 (inactive)
RHBDD1 (UniProt Q8TEB9)	0.036 (inactive)
RPL36AL (UniProt Q969Q0)	-0.001 (inactive)
RALGAPB isoform 3 (UniProt Q86X10)	-0.045 (inactive)
RFC5 (UniProt P40937)	0.014 (inactive)
SDHC (UniProt Q99643)	0.088 (inactive)
SCNM1 (UniProt Q9BWG6)	0.092 (inactive)
RNF17 (UniProt Q9BXT8)	0.107 (inactive)
QSER1, A0A3B3IRW6	0.002 (inactive)
RTTN (UniProt Q86VV8)	0.053 (inactive)
SAP30 (UniProt O75446)	-0.022 (inactive)
RCC1 isoform 2 (UniProt P18754)	-0.014 (inactive)
RNPS1 (UniProt Q15287)	0.009 (inactive)
SAR1B (UniProt Q9Y6B6)	-0.053 (inactive)
RNASEH2B (UniProt Q5TBB1)	0.011 (inactive)
RNF213, A0A0A0MTC1	0.052 (inactive)
RAD17 (UniProt O75943)	-0.039 (inactive)
ROCK1 (UniProt Q13464)	-0.016 (inactive)
SCML2 (UniProt Q9UQR0)	0.007 (inactive)
RAB5IF isoform 5 (UniProt Q9BUV8)	-0.015 (inactive)

— the supplement of paper PMC10849652
